Data taken from PubChem BioAssay (NCI).
This is part of a sample that, as a whole, favours compounds with a hit. Of some 83,000 tested, about 20% had one in any assay.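 Assay: single dose, 48 h. Readout: percent growth (0 = no net growth; negative = cell death). Active: <10.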 Activity calls are given as the source filed them.

Key:
Assay in all cases: NCI-60 one-dose screen, 48 h (100 = growth as untreated, 0 = no growth, -100 = all killed)
Details in all cases: 10 µM unless noted
RPMI-8226 leukemia = system: RPMI-8226 leukemia
OVCAR-8 ovarian = system: OVCAR-8 ovarian
OVCAR-5 ovarian = system: OVCAR-5 ovarian
OVCAR-4 ovarian = system: OVCAR-4 ovarian
SK-OV-3 ovarian = system: SK-OV-3 ovarian
IGROV1 ovarian = system: IGROV1 ovarian
OVCAR-3 ovarian = system: OVCAR-3 ovarian
HS 578T breast = system: HS 578T breast
NCI/ADR-RES ovarian = system: NCI/ADR-RES ovarian
T-47D breast = system: T-47D breast

Measured: growth

CC/C=C\C[C@H](O)C/C=C1/C(=O)C=C[C@@H]1C/C=C\CCCC(=O)OCCS(=O)(=O)c1ccccc1
inactive: RPMI-8226 leukemia 14.6% | OVCAR-8 ovarian 26.3% | OVCAR-5 ovarian 121% | OVCAR-4 ovarian 84.3% | SK-OV-3 ovarian 104% | IGROV1 ovarian 100% | OVCAR-3 ovarian 20.7% | HS 578T breast 36.2% | NCI/ADR-RES ovarian 75.2% | T-47D breast 18.3%

O=C(Nc1ccc(Br)cc1F)c1cc(Cl)ccc1O
inactive: OVCAR-4 ovarian 10.2% | IGROV1 ovarian 14.1%
active: RPMI-8226 leukemia -24.5% | OVCAR-8 ovarian 9.87% | OVCAR-5 ovarian -9.6% | SK-OV-3 ovarian -7.14% | OVCAR-3 ovarian 2.24% | HS 578T breast 7.7% | NCI/ADR-RES ovarian 5.2% | T-47D breast -12.9%

NC1(N2SC(S)=C3CCCC=C32)CCCCC1
inactive: RPMI-8226 leukemia 95.8% | OVCAR-8 ovarian 107% | OVCAR-5 ovarian 104% | OVCAR-4 ovarian 107% | SK-OV-3 ovarian 100% | IGROV1 ovarian 93.6% | OVCAR-3 ovarian 107% | HS 578T breast 103% | NCI/ADR-RES ovarian 104% | T-47D breast 84.5%

CCOC(=O)c1cnc2c(C)cccc2c1Nc1ccc(C(C)=O)cc1
inactive: OVCAR-8 ovarian 35% | OVCAR-5 ovarian 45% | OVCAR-4 ovarian 16.2% | SK-OV-3 ovarian 68.2% | HS 578T breast 25.6% | NCI/ADR-RES ovarian 25.1%
active: RPMI-8226 leukemia -34.2% | IGROV1 ovarian 2.45% | OVCAR-3 ovarian -8.93% | T-47D breast -18.4%

COc1ccc(Cn2cc(Cn3cc(C=C4C(=O)NC(=O)NC4=O)c4ccccc43)nn2)cc1
inactive: RPMI-8226 leukemia 83.8% | OVCAR-8 ovarian 87.6% | OVCAR-5 ovarian 71.7% | OVCAR-4 ovarian 82.4% | SK-OV-3 ovarian 75.3% | IGROV1 ovarian 94.3% | OVCAR-3 ovarian 88.9% | HS 578T breast 82.6% | NCI/ADR-RES ovarian 84.1% | T-47D breast 64.3%

CCOC(=O)c1cc2c(n1Cc1ccccc1)-c1oncc1CCC2
inactive: RPMI-8226 leukemia 64.4% | OVCAR-8 ovarian 80.9% | OVCAR-5 ovarian 101% | OVCAR-4 ovarian 72.9% | SK-OV-3 ovarian 87.1% | IGROV1 ovarian 58% | OVCAR-3 ovarian 76.6% | HS 578T breast 76.5% | NCI/ADR-RES ovarian 52.3% | T-47D breast 80.7%

COc1cc(C(=O)Nc2ccc(-c3nc4ccccc4[nH]3)cc2)cc(OC)c1OC
inactive: RPMI-8226 leukemia 19.2% | OVCAR-8 ovarian 27.1% | OVCAR-5 ovarian 83.5% | OVCAR-4 ovarian 61.6% | SK-OV-3 ovarian 56.1% | IGROV1 ovarian 46.8% | HS 578T breast 72.5% | NCI/ADR-RES ovarian 52.5% | T-47D breast 60%
active: OVCAR-3 ovarian 9.3%

COc1cc(/C=C/C(=O)c2c(C)nc3ccccc3c2/C=C/c2ccccc2)cc(OC)c1OC
active: RPMI-8226 leukemia -27.3% | OVCAR-5 ovarian 7.55% | IGROV1 ovarian 2.87% | OVCAR-3 ovarian -35.9% | NCI/ADR-RES ovarian 8.09%
inactive: OVCAR-8 ovarian 11.6% | OVCAR-4 ovarian 40.8% | SK-OV-3 ovarian 59.3% | HS 578T breast 24.7% | T-47D breast 13.3%

CCOc1c(Br)cc(C2C(C(=O)OC)=CN(C)C=C2C(=O)OC)cc1OC
active: RPMI-8226 leukemia 7.41%
inactive: OVCAR-8 ovarian 85.8% | OVCAR-5 ovarian 83.9% | OVCAR-4 ovarian 72.9% | SK-OV-3 ovarian 87.5% | IGROV1 ovarian 67.7% | OVCAR-3 ovarian 83.3% | HS 578T breast 75.8% | NCI/ADR-RES ovarian 71% | T-47D breast 57.2%

COc1ccc(-c2nc(-c3ccccn3)c(-c3ccccn3)n2CC(C)C)cc1OC1CCCC1
active: RPMI-8226 leukemia -1.78% | SK-OV-3 ovarian 8.21%
inactive: OVCAR-8 ovarian 15.7% | OVCAR-5 ovarian 33.8% | OVCAR-4 ovarian 13.5% | IGROV1 ovarian 19.6% | OVCAR-3 ovarian 15.5% | HS 578T breast 43.3% | NCI/ADR-RES ovarian 10.9% | T-47D breast 21.5%

CC1=C(CC(=O)c2cccc([N+](=O)[O-])c2)C(=O)c2ccccc2C1=O
active: RPMI-8226 leukemia -7.18% | OVCAR-8 ovarian 9.43% | OVCAR-4 ovarian -89.2% | IGROV1 ovarian -61.1% | OVCAR-3 ovarian -94% | HS 578T breast -20.6% | T-47D breast -10.2%
inactive: OVCAR-5 ovarian 37.5% | SK-OV-3 ovarian 30.5% | NCI/ADR-RES ovarian 30.9%

CCCc1c(C)c2sc(=O)[nH]c2[nH]c1=O
inactive: RPMI-8226 leukemia 112% | OVCAR-8 ovarian 104% | OVCAR-5 ovarian 103% | OVCAR-4 ovarian 100% | SK-OV-3 ovarian 104% | IGROV1 ovarian 112% | OVCAR-3 ovarian 113% | HS 578T breast 103% | NCI/ADR-RES ovarian 105% | T-47D breast 102%

COc1ccc(/C=C2\NC(=O)NC2=O)cc1O
inactive: RPMI-8226 leukemia 101% | OVCAR-8 ovarian 98.5% | OVCAR-5 ovarian 108% | OVCAR-4 ovarian 98.8% | SK-OV-3 ovarian 103% | IGROV1 ovarian 107% | OVCAR-3 ovarian 116% | HS 578T breast 109% | NCI/ADR-RES ovarian 102% | T-47D breast 100%

CCOC(=O)C1(Cc2ccccc2)CCN(Cc2cccc(OC)c2O)CC1
inactive: OVCAR-5 ovarian 42.4% | OVCAR-4 ovarian 17.2% | SK-OV-3 ovarian 17.5% | OVCAR-3 ovarian 22.8% | HS 578T breast 28.6% | T-47D breast 17.2%
active: RPMI-8226 leukemia 9.49% | OVCAR-8 ovarian 3.17% | IGROV1 ovarian -8.64% | NCI/ADR-RES ovarian 6.98%

O=NN(C(=O)NC1CCC(C(=O)O)CC1)C1CCC(C(=O)O)CC1 (stereo not given)
inactive: RPMI-8226 leukemia 81.8% | OVCAR-8 ovarian 99.7% | OVCAR-5 ovarian 97.4% | OVCAR-4 ovarian 95.8% | SK-OV-3 ovarian 114% | IGROV1 ovarian 107% | OVCAR-3 ovarian 113% | HS 578T breast 107% | NCI/ADR-RES ovarian 108% | T-47D breast 103%

O=C(Nc1ccc(N2CCNCC2)cc1)c1[nH]ncc1Nc1ncnc2sc3c(c12)CCC3
active: RPMI-8226 leukemia -40.6% | OVCAR-8 ovarian -43.7% | OVCAR-5 ovarian -88.1% | SK-OV-3 ovarian -27.9% | IGROV1 ovarian -9.21% | OVCAR-3 ovarian -81.7% | HS 578T breast -54.8% | NCI/ADR-RES ovarian -57.3%
inactive: OVCAR-4 ovarian 15.8% | T-47D breast 20.4%

CSc1nc2c(c(=O)[nH]1)N=C1c3ccccc3C(=O)C1C(c1ccc(F)cc1)N2 (stereo not given)
inactive: RPMI-8226 leukemia 68.4% | OVCAR-8 ovarian 78.9% | OVCAR-5 ovarian 93.6% | OVCAR-4 ovarian 41.2% | SK-OV-3 ovarian 79.4% | IGROV1 ovarian 58.3% | OVCAR-3 ovarian 21.7% | HS 578T breast 66.8% | NCI/ADR-RES ovarian 57.5% | T-47D breast 72.9%

Nc1ccc(-c2ccc(-c3ccccc3N)c3[nH]c4ccccc4c23)cc1
active: RPMI-8226 leukemia 6.61% | NCI/ADR-RES ovarian -6.69%
inactive: OVCAR-8 ovarian 33.1% | OVCAR-5 ovarian 56.7% | OVCAR-4 ovarian 67.7% | SK-OV-3 ovarian 28.7% | IGROV1 ovarian 53.7% | OVCAR-3 ovarian 19.4% | HS 578T breast 40.7% | T-47D breast 15.2%

O=c1oc2ccc(Cl)cc2c(=O)n1-c1ccc(I)cc1F
inactive: OVCAR-5 ovarian 23.1% | OVCAR-4 ovarian 16.1% | IGROV1 ovarian 14.9%
active: RPMI-8226 leukemia -25.3% | OVCAR-8 ovarian 8.73% | SK-OV-3 ovarian 7.52% | OVCAR-3 ovarian 6.61% | HS 578T breast -0.395% | NCI/ADR-RES ovarian 5.51% | T-47D breast -6.79%

CCN1CCN(C(=S)SCC(=O)Nc2nc3ccc(C)cc3s2)CC1
inactive: RPMI-8226 leukemia 94.7% | OVCAR-8 ovarian 91.9% | OVCAR-5 ovarian 95.3% | OVCAR-4 ovarian 86.2% | SK-OV-3 ovarian 102% | IGROV1 ovarian 72% | OVCAR-3 ovarian 106% | HS 578T breast 112% | NCI/ADR-RES ovarian 103% | T-47D breast 87.8%

Oc1c(CN2CCN(c3ccccc3F)CC2)cc(Br)c2cccnc12
inactive: NCI/ADR-RES ovarian 23.8% | T-47D breast 14.3%
active: RPMI-8226 leukemia -0.421% | OVCAR-8 ovarian -49% | OVCAR-5 ovarian -19.3% | OVCAR-4 ovarian -81% | SK-OV-3 ovarian -8.19% | IGROV1 ovarian -34.1% | OVCAR-3 ovarian -86% | HS 578T breast -10.3%

Cc1ccc(S(=O)c2ccc([N+](=O)[O-])c3nonc23)cc1 (stereo not given)
inactive: RPMI-8226 leukemia 91.3% | OVCAR-8 ovarian 99.7% | OVCAR-5 ovarian 118% | OVCAR-4 ovarian 101% | SK-OV-3 ovarian 112% | IGROV1 ovarian 104% | OVCAR-3 ovarian 94.5% | HS 578T breast 96.5% | NCI/ADR-RES ovarian 114% | T-47D breast 59.1%

O=C(Nc1ncc(Cc2cccc(C(F)(F)F)c2)s1)C1COc2ccccc2O1 (stereo not given)
inactive: RPMI-8226 leukemia 76.9% | OVCAR-8 ovarian 89.9% | OVCAR-5 ovarian 87.4% | OVCAR-4 ovarian 84.6% | SK-OV-3 ovarian 100% | IGROV1 ovarian 86.8% | OVCAR-3 ovarian 90.6% | HS 578T breast 65.4% | NCI/ADR-RES ovarian 87.3% | T-47D breast 67.1%

O=C(c1ccccc1)N(CCc1ccc(Cl)cc1)C(=S)N(C(=O)c1ccccc1)c1ccccc1
active: RPMI-8226 leukemia -27%
inactive: OVCAR-8 ovarian 106% | OVCAR-5 ovarian 106% | OVCAR-4 ovarian 96.6% | SK-OV-3 ovarian 120% | IGROV1 ovarian 116% | OVCAR-3 ovarian 104% | HS 578T breast 108% | NCI/ADR-RES ovarian 109% | T-47D breast 61.7%

CCCCC(O)(c1ccc(Cl)cc1)C(CN1CCOCC1)c1ccc(Cl)cc1 (stereo not given)
inactive: RPMI-8226 leukemia 18.5% | OVCAR-8 ovarian 22.3% | OVCAR-5 ovarian 83.1% | OVCAR-4 ovarian 32% | SK-OV-3 ovarian 81.1% | IGROV1 ovarian 40% | HS 578T breast 40% | NCI/ADR-RES ovarian 29.9% | T-47D breast 32%
active: OVCAR-3 ovarian 3.29%

Clc1ccc(Nc2nnc(-c3ccc4c(c3)OCO4)o2)cc1
inactive: RPMI-8226 leukemia 91.1% | OVCAR-8 ovarian 94.2% | OVCAR-5 ovarian 104% | OVCAR-4 ovarian 102% | SK-OV-3 ovarian 102% | IGROV1 ovarian 101% | OVCAR-3 ovarian 114% | HS 578T breast 109% | NCI/ADR-RES ovarian 98.6% | T-47D breast 82.5%

CN1CCN(Cc2ccc(NC(=O)c3[nH]ncc3Nc3cc(OC4CCCC4)ncn3)cc2)CC1
active: SK-OV-3 ovarian 4.89%
inactive: RPMI-8226 leukemia 16.9% | OVCAR-8 ovarian 42.6% | OVCAR-5 ovarian 50.5% | OVCAR-4 ovarian 59.2% | IGROV1 ovarian 35% | OVCAR-3 ovarian 11.2% | HS 578T breast 32.8% | NCI/ADR-RES ovarian 44% | T-47D breast 64.1%

CCOC(=O)c1cnc2ccc(Cl)cc2c1NCCCN(C)C
active: RPMI-8226 leukemia -3.54% | OVCAR-8 ovarian -3.54% | OVCAR-4 ovarian -12.1% | IGROV1 ovarian -16.2% | NCI/ADR-RES ovarian 7.93%
inactive: OVCAR-5 ovarian 53.8% | SK-OV-3 ovarian 14.5% | OVCAR-3 ovarian 18.8% | HS 578T breast 33% | T-47D breast 14.6%
